From PubChem BioAssay AID1159580 (chemical genetic matrix, 2015)
Among all 5,500 compounds or so, about 2,000 (36%) were called active. Roughly 18% stayed inconclusive and do not appear here. Rule as the data show it: active = normalized growth mostly below about 0.91 (no sharp cut-off); inconclusive = no clear call, values can overlap the other calls; inactive = mostly above about 0.92. The list shows a part of the results.

Assay: chemical genetic growth profiling, strain panel (AID 1159580);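 also: tested at 20 µM; growth read once vehicle control cultures reached saturation at 30 °C; 1 = growth at the plate median or of vehicle wells; lower values mean less growth of the strain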
Details: S. cerevisiae deletion strains, growth OD

Measured: normalized growth

N[C@@H](CC(=O)N1CCn2c(nnc2C(F)(F)F)C1)Cc1cc(F)c(F)cc1F
inactive: locus YAL021C, strain ccr4, active compounds read low 0.992 | locus YAL026C, strain drs2, active compounds read low 0.97 | locus YAL030W, strain snc1, active compounds read low 0.985 | locus YBL061C, strain skt5, active compounds read low 0.985 | locus YBR009C, strain hhf1, active compounds read low 0.949 | locus YBR023C, strain chs3, active compounds read low 0.993 | locus YBR171W, strain sec66, active compounds read low 0.992 | locus YBR231C, strain swc5, active compounds read low 0.995 | locus YBR279W, strain paf1, active compounds read low 0.988 | locus YCL011C, strain gbp2, active compounds read low 0.982 | locus YCL016C, strain dcc1, active compounds read low 0.992 | locus YCL061C, strain MRC1, active compounds read low 0.987 | locus YCL069W, strain vba3, active compounds read low 0.984 | locus YCR088W, strain abp1, active compounds read low 0.984 | locus YDL005C, strain med2, active compounds read low 0.983 | locus YDL040C, strain nat1, active compounds read low 0.992 | locus YDR001C, strain nth1, active compounds read low 0.985 | locus YDR069C, strain doa4, active compounds read low 0.971 | locus YDR137W, strain rgp1, active compounds read low 1.01 | locus YDR159W, strain sac3, active compounds read low 0.952 | locus YDR195W, strain ref2 0.941 | locus YDR297W, strain sur2, active compounds read low 0.978 | locus YDR334W, strain swr1, active compounds read low 0.982 | locus YDR335W, strain msn5, active compounds read low 0.991 | locus YDR392W, strain spt3, active compounds read low 0.887 | locus YEL003W, strain gim4, active compounds read low 0.966 | locus YEL037C, strain rad23, active compounds read low 0.983 | locus YEL061C, strain CIN8 (second series), active compounds read low 0.983 | locus YER015W, strain faa2, active compounds read low 0.978 | locus YER016W, strain bim1, active compounds read low 0.995 | locus YER111C, strain swi4, active compounds read low 0.988 | locus YER155C, strain BEM2 (second series), active compounds read low 0.966 | locus YFR010W, strain ubp6, active compounds read low 0.975 | locus YGL167C, strain pmr1, active compounds read low 0.964 | locus YGL173C, strain kem1, active compounds read low 0.985 | locus YGL227W, strain vid30, active compounds read low 0.967 | locus YGL240W, strain doc1, active compounds read low 0.981 | locus YGL253W, strain hxk2, active compounds read low 0.996 | locus YHR013C, strain ard1, active compounds read low 0.944 | locus YHR027C, strain rpn1, active compounds read low 0.985 | locus YHR030C, strain SLT2, active compounds read low 1.03 | locus YHR079C, strain IRE1, active compounds read low 0.985 | locus YHR142W, strain chs7, active compounds read low 1.01 | locus YJL092W, strain hpr5, active compounds read low 0.989 | locus YJL095W, strain BCK1 (second series), active compounds read low 0.993 | locus YJL095W, strain BCK1, active compounds read low 0.96 | locus YJL115W, strain asf1, active compounds read low 0.984 | locus YJL129C, strain trk1, active compounds read low 1.01 | locus YJL154C, strain vps35, active compounds read low 0.987 | locus YJL164C, strain tpk1, active compounds read low 1 | locus YJL166W, strain qcr8, active compounds read low 0.993 | locus YJL187C, strain SWE1, active compounds read low 0.98 | locus YJR066W, strain TOR1, active compounds read low 0.928 | locus YKL160W, strain elf1, active compounds read low 1.01 | locus YKR026C, strain gcn3, active compounds read low 0.972 | locus YKR091W, strain srl3, active compounds read low 0.955 | locus YLL001W, strain dnm1, active compounds read low 0.992 | locus YLL026W, active compounds read low 0.995 | locus YLL041C, strain sdh2, active compounds read low 0.994 | locus YLR027C, strain aat2, active compounds read low 0.988 | locus YLR113W, strain HOG1, active compounds read low 0.978 | locus YLR221C, strain rsa3, active compounds read low 0.989 | locus YLR258W, strain gsy2, active compounds read low 0.979 | locus YLR262C, strain YPT6 (second series), active compounds read low 1 | locus YLR320W, strain mms22, active compounds read low 0.998 | locus YLR342W, strain FKS1, active compounds read low 0.958 | locus YLR357W, strain rsc2, active compounds read low 0.989 | locus YLR370C, strain arc18, active compounds read low 0.977 | locus YLR384C, strain iki3, active compounds read low 0.969 | locus YML120C, strain ndi1, active compounds read low 0.988 | locus YMR058W, strain fet3, active compounds read low 0.977 | locus YMR125W, strain sto1, active compounds read low 0.974 | locus YMR129W, active compounds read low 0.984 | locus YMR205C, strain PFK2, active compounds read low 0.96 | locus YMR231W, strain pep5, active compounds read low 0.977 | locus YNL071W, strain lat1, active compounds read low 0.979 | locus YNL183C, strain NPR1, active compounds read low 0.898 | locus YNL209W, strain ssb2, active compounds read low 0.986 | locus YNL248C, strain rpa49, active compounds read low 1.01 | locus YNL322C, strain KRE1 (second series), active compounds read low 0.975 | locus YNR049C, strain mso1, active compounds read low 0.98 | locus YOR001W, strain rrp6, active compounds read low 1.01 | locus YOR070C, strain gyp1, active compounds read low 0.995 | locus YOR080W, strain dia2, active compounds read low 0.976 | locus YOR083W, strain WHI5, active compounds read low 1.01 | locus YOR106W, strain vam3, active compounds read low 0.994 | locus YOR231W, strain MKK1, active compounds read low 0.975 | locus YOR265W, strain rbl2, active compounds read low 0.993 | locus YOR270C, strain vph1, active compounds read low 0.984 | locus YOR290C, strain snf2, active compounds read low 0.903 | locus YPL051W, strain arl3, active compounds read low 1.01 | locus YPL078C, strain atp4, active compounds read low 0.992 | locus YPL106C, strain sse1, active compounds read low 0.976 | locus YPL240C, strain hsp82, active compounds read low 0.965 | locus YPL256C, strain CLN2, active compounds read low 0.981
